Results: PubChem BioAssay (EPA / NIEHS)
Results filed as inconclusive are left out. Active and inactive are the calls of the source. How the source made its calls, unless noted: active means hit-call score of the fitted dose curve at least 0.9, where 1 is the maximum; inconclusive means response in the unintended direction; inactive means score below 0.9.

How the values were obtained:
[1] = ATG_TCF_b_cat_CIS: Attagene CIS-FACTORIAL HepG2 Assay for human T-Cell-Factor with beta-catenin (TCF/b-cat) (AID 2282965; active means hit-call score of the fitted dose curve at least 0.9, where 1 is the maximum; inactive means score below 0.9); details: HepG2 TCF/beta-catenin cis-reporter transcription, actives raise or lower the signal
Procedure, shortened: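 Cells of the HepG2 line carry transiently transfected reporter units whose promoters respond to endogenous factors. Twenty-four hours post-dosing, reporter mRNA induction is measured by fluorescent RT-PCR and capillary electrophoresis, with DMSO as baseline.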

[2] = ATG_TAL_CIS: Attagene CIS-FACTORIAL HepG2 Assay for human TAL Basal Promoter (AID 2282966; active means hit-call score of the fitted dose curve at least 0.9, where 1 is the maximum; inactive means score below 0.9;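 further: background control endpoint measuring basal TAL promoter reporter mRNA not a specific factor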); details: HepG2 Attagene cis-factorial TAL promoter reporter; actives raise or lower the signal
Procedure, shortened: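 HepG2 cells were transiently transfected with promoter-driven multiplexed reporter units and dosed for 24 h. Reporter mRNA was measured by RT-PCR with capillary electrophoresis fluorescence; bidirectional fits used DMSO as baseline, serving as a background control.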

[3] = ATG_VDRE_CIS: Attagene CIS-FACTORIAL HepG2 Assay for human Vitamin D Receptor Element (VDRE) (AID 2282968; active means hit-call score of the fitted dose curve at least 0.9, where 1 is the maximum; inactive means score below 0.9); details: HepG2 VDRE cis-reporter transcription, actives raise or lower the signal
Procedure, shortened: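 Transiently transfected HepG2 cells carrying cis-regulated reporter transcription units were exposed for 24 h. Reporter mRNA was measured by RT-PCR with fluorescent labelling and capillary electrophoresis, and fitted in both directions against DMSO.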

[4] = target: X-box-binding protein 1 (Homo sapiens) (UniProt P17861); assay: ATG_Xbp1_CIS: Attagene CIS-FACTORIAL HepG2 Assay for human X-box Binding Protein 1 (XBP1) (AID 2282972; active means hit-call score of the fitted dose curve at least 0.9, where 1 is the maximum; inactive means score below 0.9); details: HepG2 XBP1 cis-element reporter, Attagene multiplex; actives raise or lower the signal
Sequence of X-box-binding protein 1 (Homo sapiens) (P17861 whole entry, looked up, the tested form may be a part): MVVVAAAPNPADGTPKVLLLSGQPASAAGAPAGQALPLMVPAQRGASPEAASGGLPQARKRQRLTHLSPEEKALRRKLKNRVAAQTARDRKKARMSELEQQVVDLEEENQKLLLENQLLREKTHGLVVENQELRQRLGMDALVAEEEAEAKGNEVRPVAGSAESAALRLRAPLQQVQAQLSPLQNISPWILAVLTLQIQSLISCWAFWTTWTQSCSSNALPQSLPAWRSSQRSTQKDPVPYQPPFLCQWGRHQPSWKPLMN
Procedure, shortened: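 Fluorescence-labelled cDNA fragments from reporter transcripts, separated by capillary electrophoresis, give the signal. Source: HepG2 cells transfected with promoter-driven reporter units, harvested 24 h post-dose. DMSO served as reference for bidirectional curve fitting.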

[5] = ATG_M_19_TRANS: Attagene TRANS-FACTORIAL HepG2 Assay for M19 Transcription Factor (Internal Marker) (AID 2282974); details: HepG2 Attagene TRANS-FACTORIAL M19 internal marker reporter
Procedure, shortened: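 Using RT-PCR and capillary electrophoresis, reporter mRNA from transiently transfected human HepG2 cells was quantified following 24 h exposure; activity was fitted in the positive direction against DMSO.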

[6] = ATG_GAL4_TRANS: Attagene TRANS-FACTORIAL HepG2 Assay for GAL4 (Internal Marker) (AID 2282976); details: HepG2 Attagene TRANS GAL4 internal marker reporter
Procedure, shortened: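 HepG2 cells transiently transfected with multiplexed GAL4-UAS reporter constructs were dosed for 24 h. Reporter mRNA was measured by RT-PCR, 6-FAM primer extension, HpaI digestion and capillary electrophoresis, and gain of signal was fitted relative to DMSO.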

[7] = target: Glucocorticoid receptor (Homo sapiens) (UniProt P04150); assay: ATG_GR_TRANS: Attagene TRANS-FACTORIAL HepG2 Assay for human Glucocorticoid Receptor (GR) (AID 2282978); details: HepG2 Attagene TRANS GR reporter, mRNA transcription;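 further: activators score as hits since higher reporter transcript over DMSO is fitted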
Sequence of Glucocorticoid receptor (Homo sapiens) (P04150 whole entry, looked up, the tested form may be a part): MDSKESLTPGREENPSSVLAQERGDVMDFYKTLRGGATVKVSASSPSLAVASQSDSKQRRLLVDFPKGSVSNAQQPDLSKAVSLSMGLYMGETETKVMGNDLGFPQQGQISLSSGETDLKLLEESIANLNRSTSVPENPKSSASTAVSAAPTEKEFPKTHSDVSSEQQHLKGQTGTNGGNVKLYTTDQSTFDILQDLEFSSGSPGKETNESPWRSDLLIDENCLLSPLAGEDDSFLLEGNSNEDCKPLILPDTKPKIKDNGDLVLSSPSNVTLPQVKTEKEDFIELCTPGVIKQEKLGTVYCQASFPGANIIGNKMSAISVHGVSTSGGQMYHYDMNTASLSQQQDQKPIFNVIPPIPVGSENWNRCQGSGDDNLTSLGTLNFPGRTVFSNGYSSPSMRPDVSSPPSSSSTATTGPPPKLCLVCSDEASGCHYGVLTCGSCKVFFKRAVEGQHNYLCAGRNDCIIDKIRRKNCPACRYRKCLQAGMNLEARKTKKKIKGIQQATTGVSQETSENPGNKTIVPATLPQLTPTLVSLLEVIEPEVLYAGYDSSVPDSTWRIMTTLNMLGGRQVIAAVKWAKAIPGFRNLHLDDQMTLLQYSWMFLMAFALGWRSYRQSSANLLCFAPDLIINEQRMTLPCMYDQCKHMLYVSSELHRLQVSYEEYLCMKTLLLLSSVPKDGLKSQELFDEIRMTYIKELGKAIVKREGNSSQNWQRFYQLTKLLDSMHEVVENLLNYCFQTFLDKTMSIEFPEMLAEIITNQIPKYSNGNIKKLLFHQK
Procedure, shortened: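 Exogenous NR-GAL4 fusion activity was assessed through induced GAL4-UAS reporter transcripts in transfected human HepG2 cells, quantified after 24 h by RT-PCR and fluorescent capillary electrophoresis with DMSO as baseline.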

[8] = target: Bile acid receptor (Homo sapiens) (UniProt Q96RI1); assay: ATG_FXR_TRANS: Attagene TRANS-FACTORIAL HepG2 Assay for Farnesoid X Receptor (FXR) (AID 2282979); details: HepG2 Attagene TRANS FXR-GAL4 reporter transcription;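 further: hits raise reporter mRNA above DMSO so AC50 marks FXR activation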
Sequence of Bile acid receptor (Homo sapiens) (Q96RI1 whole entry, looked up, the tested form may be a part): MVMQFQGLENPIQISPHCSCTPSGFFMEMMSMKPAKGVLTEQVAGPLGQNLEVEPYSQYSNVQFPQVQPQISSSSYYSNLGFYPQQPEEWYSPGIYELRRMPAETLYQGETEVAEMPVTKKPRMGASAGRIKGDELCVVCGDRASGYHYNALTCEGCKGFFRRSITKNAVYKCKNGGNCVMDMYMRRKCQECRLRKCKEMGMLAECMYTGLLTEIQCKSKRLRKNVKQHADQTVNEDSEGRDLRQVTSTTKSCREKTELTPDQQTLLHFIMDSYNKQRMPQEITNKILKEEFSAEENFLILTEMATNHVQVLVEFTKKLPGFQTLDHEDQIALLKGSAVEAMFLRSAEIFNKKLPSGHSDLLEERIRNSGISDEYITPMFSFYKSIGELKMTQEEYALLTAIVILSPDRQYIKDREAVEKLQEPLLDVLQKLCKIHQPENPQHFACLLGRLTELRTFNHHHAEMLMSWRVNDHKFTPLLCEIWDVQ
Procedure, shortened: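 HepG2 cells transiently transfected with reporter constructs in which a chimeric FXR-GAL4 protein drives a GAL4-UAS reporter; 24 h compound exposure. Reporter mRNA measured by RT-PCR, FAM labelling, HpaI digestion and capillary electrophoresis; gain-of-signal versus DMSO.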

[9] = target: Hepatocyte nuclear factor 4-alpha (Homo sapiens) (UniProt P41235); assay: ATG_HNF4a_TRANS: Attagene TRANS-FACTORIAL HepG2 Assay for human Hepatocyte Nuclear Factor 4 alpha (HNF4a) (AID 2282982); details: HepG2 HNF4a transactivation reporter, mRNA readout
Sequence of Hepatocyte nuclear factor 4-alpha (Homo sapiens) (P41235 whole entry, looked up, the tested form may be a part): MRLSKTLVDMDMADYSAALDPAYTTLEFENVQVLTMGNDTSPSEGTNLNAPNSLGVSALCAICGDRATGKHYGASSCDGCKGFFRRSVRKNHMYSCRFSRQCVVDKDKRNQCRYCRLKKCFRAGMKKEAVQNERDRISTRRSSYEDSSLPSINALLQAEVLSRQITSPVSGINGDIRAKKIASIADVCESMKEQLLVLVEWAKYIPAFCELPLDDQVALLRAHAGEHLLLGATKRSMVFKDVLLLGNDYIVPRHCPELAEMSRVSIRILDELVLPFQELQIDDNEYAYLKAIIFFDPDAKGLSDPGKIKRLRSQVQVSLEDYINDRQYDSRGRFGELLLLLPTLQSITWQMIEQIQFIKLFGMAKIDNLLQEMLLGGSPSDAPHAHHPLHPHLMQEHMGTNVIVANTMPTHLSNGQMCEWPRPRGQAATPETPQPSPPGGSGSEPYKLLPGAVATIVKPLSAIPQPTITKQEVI
Procedure, shortened: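 HepG2 cells transiently transfected with HNF4a-Gal4 chimera and GAL4-UAS reporter units, dosed for 24 h. Reporter mRNA measured by RT-PCR, fluorescent primer extension and capillary electrophoresis; gain-of-signal fitted relative to DMSO.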

[10] = target: Transcriptional activator Myb (Homo sapiens) (UniProt P10242); assay: ATG_Myb_CIS: Attagene CIS-FACTORIAL HepG2 Assay for human Myeloblastosis (Myb) Proto-Oncogene Transcription Factor (AID 2282986; active means hit-call score of the fitted dose curve at least 0.9, where 1 is the maximum; inactive means score below 0.9); details: HepG2 Attagene CIS-FACTORIAL Myb reporter transcription; actives raise or lower the signal
Sequence of Transcriptional activator Myb (Homo sapiens) (P10242 whole entry, looked up): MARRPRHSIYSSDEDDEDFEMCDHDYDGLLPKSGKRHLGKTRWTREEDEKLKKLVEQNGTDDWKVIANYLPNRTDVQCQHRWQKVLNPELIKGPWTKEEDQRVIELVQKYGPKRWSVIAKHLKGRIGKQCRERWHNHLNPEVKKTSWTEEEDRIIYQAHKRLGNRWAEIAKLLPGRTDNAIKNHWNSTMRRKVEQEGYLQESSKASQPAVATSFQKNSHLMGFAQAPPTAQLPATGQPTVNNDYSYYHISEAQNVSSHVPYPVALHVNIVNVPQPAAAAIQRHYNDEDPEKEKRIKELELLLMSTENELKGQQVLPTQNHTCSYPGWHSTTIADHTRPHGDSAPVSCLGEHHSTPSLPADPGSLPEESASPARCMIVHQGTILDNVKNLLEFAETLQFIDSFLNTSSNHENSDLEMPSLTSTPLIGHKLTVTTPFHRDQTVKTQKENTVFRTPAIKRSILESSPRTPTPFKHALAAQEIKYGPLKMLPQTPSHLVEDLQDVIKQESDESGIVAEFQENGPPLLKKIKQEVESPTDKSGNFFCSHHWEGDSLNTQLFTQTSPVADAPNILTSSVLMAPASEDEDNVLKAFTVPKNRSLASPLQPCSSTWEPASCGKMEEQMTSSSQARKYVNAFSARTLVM
Procedure, shortened: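 In this HepG2 transient-transfection format, cis-regulated reporter mRNA is quantified 24 h post-dosing by RT-PCR with capillary electrophoresis, fitted bidirectionally to DMSO baseline.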

[11] = target: Estrogen receptor (Homo sapiens) (UniProt P03372); assay: ATG_ERa_TRANS: Attagene TRANS-FACTORIAL HepG2 Assay for human Estrogen Receptor alpha (ERa) (AID 2282970); details: HepG2 Attagene TRANS ERa GAL4 reporter, mRNA
Sequence of Estrogen receptor (Homo sapiens) (P03372 whole entry, looked up, the tested form may be a part): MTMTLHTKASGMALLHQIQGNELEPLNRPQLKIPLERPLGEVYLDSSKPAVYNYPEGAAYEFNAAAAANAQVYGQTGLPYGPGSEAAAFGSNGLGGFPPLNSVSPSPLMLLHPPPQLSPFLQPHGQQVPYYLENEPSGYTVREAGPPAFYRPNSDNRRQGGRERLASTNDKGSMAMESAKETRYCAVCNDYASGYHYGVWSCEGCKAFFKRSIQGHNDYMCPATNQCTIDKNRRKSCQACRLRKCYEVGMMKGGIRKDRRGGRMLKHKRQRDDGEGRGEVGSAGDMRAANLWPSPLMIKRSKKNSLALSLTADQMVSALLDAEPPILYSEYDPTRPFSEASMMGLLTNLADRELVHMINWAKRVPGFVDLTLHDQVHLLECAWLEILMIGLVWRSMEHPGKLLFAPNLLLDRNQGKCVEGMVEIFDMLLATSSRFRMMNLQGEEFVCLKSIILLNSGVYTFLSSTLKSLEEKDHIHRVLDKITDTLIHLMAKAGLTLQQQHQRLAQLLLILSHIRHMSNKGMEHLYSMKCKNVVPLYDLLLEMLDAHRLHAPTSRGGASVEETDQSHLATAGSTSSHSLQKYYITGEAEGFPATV
Procedure, shortened: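 HepG2 cells transiently transfected with multiplexed GAL4-UAS reporter units; ERa activity read via exogenous chimeric NR-Gal4 protein. After 24 hour compound exposure, reporter mRNA measured by RT-PCR with 6-FAM labelling and capillary electrophoresis; gain-of-signal fitted relative to DMSO.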

[12] = ATG_M_06_TRANS: Attagene TRANS-FACTORIAL HepG2 Assay for M06 Transcription Factor (Internal Marker) (AID 2282983); details: HepG2 Attagene TRANS M06 internal marker reporter;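 further: reporter transcript level by RT-PCR then capillary electrophoresis fluorescence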
Procedure, shortened: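 HepG2 cells transiently transfected with multiplexed GAL4-UAS reporter transcription units; after 24 h compound exposure, reporter mRNA measured by RT-PCR, FAM-labelled primer extension, HpaI digestion and capillary electrophoresis. Gain-of-signal fitted versus DMSO baseline; background control readout.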

[13] = ATG_M_32_TRANS: Attagene TRANS-FACTORIAL HepG2 Assay for M32 Transcription Factor (Internal Marker) (AID 2282984); details: HepG2 Attagene TRANS M32 internal marker reporter
Procedure, shortened: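 HepG2 cells transiently transfected with GAL4-UAS reporter units, dosed for 24 hours. Reporter mRNA quantified by RT-PCR, 6-FAM labelling, HpaI digestion and capillary electrophoresis; internal-marker signal fitted upward relative to DMSO.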

[14] = target: Nuclear receptor subfamily 4 group A member 2 (Homo sapiens) (UniProt P43354); assay: ATG_NURR1_TRANS: Attagene TRANS-FACTORIAL HepG2 Assay for human Nuclear Receptor Related Protein 1 (NURR1) (AID 2282985); details: HepG2 Attagene TRANS reporter, mRNA readout
Sequence of Nuclear receptor subfamily 4 group A member 2 (Homo sapiens) (P43354 whole entry, looked up, the tested form may be a part): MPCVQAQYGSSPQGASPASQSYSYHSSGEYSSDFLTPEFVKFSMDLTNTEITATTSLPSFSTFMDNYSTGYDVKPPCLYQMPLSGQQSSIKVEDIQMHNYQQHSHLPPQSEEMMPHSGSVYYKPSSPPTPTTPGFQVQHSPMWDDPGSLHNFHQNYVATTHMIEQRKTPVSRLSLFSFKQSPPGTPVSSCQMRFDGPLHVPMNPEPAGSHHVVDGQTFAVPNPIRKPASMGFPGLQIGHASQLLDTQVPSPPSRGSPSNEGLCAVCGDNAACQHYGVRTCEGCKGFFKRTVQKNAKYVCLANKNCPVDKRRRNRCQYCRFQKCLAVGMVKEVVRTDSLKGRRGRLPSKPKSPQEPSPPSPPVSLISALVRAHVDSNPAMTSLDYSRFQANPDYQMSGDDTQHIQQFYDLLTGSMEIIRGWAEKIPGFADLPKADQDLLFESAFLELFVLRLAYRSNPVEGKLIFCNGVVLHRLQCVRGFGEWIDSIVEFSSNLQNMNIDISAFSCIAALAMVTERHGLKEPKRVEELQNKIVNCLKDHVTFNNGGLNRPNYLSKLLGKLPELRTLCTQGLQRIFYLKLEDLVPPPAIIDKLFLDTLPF
Procedure, shortened: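 HepG2 cells transiently transfected with NURR1-Gal4 chimera and GAL4-UAS reporter units; after 24 hr compound exposure, reporter mRNA quantified by RT-PCR and capillary electrophoresis; gain of signal fitted against DMSO.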

[15] = target: Oxysterols receptor LXR-alpha (Homo sapiens) (UniProt Q13133); assay: ATG_LXRa_TRANS: Attagene TRANS-FACTORIAL HepG2 Assay for human Liver X Receptor alpha (LXRa) (AID 2282980); details: HepG2 Attagene TRANS reporter, LXRa transactivation
Sequence of Oxysterols receptor LXR-alpha (Homo sapiens) (Q13133 whole entry, looked up, the tested form may be a part): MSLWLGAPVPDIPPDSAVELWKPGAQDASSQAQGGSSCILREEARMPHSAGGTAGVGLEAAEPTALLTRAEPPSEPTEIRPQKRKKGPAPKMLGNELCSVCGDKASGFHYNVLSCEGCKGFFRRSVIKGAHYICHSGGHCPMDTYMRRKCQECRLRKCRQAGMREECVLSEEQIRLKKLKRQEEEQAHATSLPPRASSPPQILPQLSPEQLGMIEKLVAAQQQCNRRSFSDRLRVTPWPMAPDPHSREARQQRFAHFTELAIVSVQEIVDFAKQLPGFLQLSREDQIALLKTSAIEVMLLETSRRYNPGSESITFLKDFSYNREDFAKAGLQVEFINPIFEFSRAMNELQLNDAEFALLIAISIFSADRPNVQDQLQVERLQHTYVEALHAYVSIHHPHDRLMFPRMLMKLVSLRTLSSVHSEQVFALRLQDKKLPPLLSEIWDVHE
Procedure, shortened: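 HepG2 cells were transiently transfected with multiplexed reporter units driven by chimeric LXRa–GAL4 fusion proteins, then dosed for 24 h. Reporter mRNA was quantified by RT-PCR, fluorescent labelling and capillary electrophoresis; gain of signal fitted against DMSO baseline.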

[16] = target: Oxysterols receptor LXR-beta (Homo sapiens) (UniProt P55055); assay: ATG_LXRb_TRANS: Attagene TRANS-FACTORIAL HepG2 Assay for human Liver X Receptor beta (LXRb) (AID 2282981); details: HepG2 Attagene TRANS GAL4-LXRb reporter, mRNA
Sequence of Oxysterols receptor LXR-beta (Homo sapiens) (P55055 whole entry, looked up, the tested form may be a part): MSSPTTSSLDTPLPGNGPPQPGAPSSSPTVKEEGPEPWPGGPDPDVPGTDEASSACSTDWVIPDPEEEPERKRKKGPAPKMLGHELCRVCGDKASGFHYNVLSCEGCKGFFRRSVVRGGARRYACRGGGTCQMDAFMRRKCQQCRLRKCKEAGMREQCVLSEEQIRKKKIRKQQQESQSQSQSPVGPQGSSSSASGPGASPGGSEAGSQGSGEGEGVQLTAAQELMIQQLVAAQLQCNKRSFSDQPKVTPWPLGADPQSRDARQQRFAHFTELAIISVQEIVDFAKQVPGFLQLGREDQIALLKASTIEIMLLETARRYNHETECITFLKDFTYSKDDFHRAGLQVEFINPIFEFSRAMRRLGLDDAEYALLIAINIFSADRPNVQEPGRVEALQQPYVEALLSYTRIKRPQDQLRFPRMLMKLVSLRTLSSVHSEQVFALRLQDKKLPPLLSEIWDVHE
Procedure, shortened: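 HepG2 cells transiently transfected with GAL4-UAS reporter units for chimeric NR-Gal4 proteins, dosed for 24 h. Reporter transcripts measured by RT-PCR and capillary electrophoresis; gain-of-signal fitting relative to DMSO.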

[17] = target: Nuclear receptor subfamily 1 group I member 3 (Homo sapiens) (UniProt Q14994); assay: ATG_CAR_TRANS: Attagene TRANS-FACTORIAL HepG2 Assay for human Constitutive Androstane Receptor (CAR) (AID 2282969); details: HepG2 Attagene TRANS-FACTORIAL CAR reporter;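 further: activators raise reporter mRNA above DMSO so AC50 marks induction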
Procedure, shortened: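 HepG2 cells transiently transfected with GAL4-UAS reporter units; TRANS format reads activity of exogenous chimeric NR-Gal4 protein. After 24 h dosing, reporter mRNA quantified by RT-PCR, 6-FAM labelling and capillary electrophoresis; gain of signal fitted against DMSO.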

[18] = target: Estrogen-related receptor gamma (Homo sapiens) (UniProt P62508); assay: ATG_ERRg_TRANS: Attagene TRANS-FACTORIAL HepG2 Assay for human Estrogen-Related Receptor gamma (ERRg) (AID 2282977); details: HepG2 Attagene TRANS reporter, ERRg transactivation;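 further: hits increase reporter signal over DMSO so potencies reflect activators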
Procedure, shortened: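 HepG2 cells transiently transfected with multiplexed GAL4-UAS reporter units driven by chimeric NR-Gal4 proteins; 24 h exposure. Reporter mRNA quantified by RT-PCR, fluorescent labelling, HpaI digestion and capillary electrophoresis; gain of signal vs DMSO.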

Measured: AC50

CCN=C1C=CC(=C(c2ccc(N(CC)CC)cc2)c2ccc(N(CC)CC)cc2)c2ccccc21
active: [1] 0.885 µM | [3] 1.15 µM | [4] 1.86 µM
inactive: [2] | [5] | [6] | [7] | [8] | [9] | [10]

Brc1nc2ccccc2s1
not listed: [8] | [15] | [16] | [17] | [18]
inactive: all other assays above

OCC1CCCO1 (stereo unspecified)
inactive: [1] | [2] | [3] | [4] | [15] | [16] | [12] | [13] | [10]

C=CC(=O)OCC(F)(F)C(F)(F)C(F)(F)C(F)(F)C(F)(F)C(F)(F)C(F)(F)C(F)F
active: [1] 89.1 µM | [11] 1.52 µM
not listed: [5] | [6] | [7] | [9] | [18]
inactive: all other assays above

C[Si](Cl)(Cl)CCC(F)(F)C(F)(F)C(F)(F)C(F)(F)C(F)(F)C(F)(F)F
not listed: [5] | [12] | [17] | [18]
inactive: all other assays above

COC(=O)c1ccc(C=O)cc1
not listed: [9] | [12] | [14] | [15] | [17] | [18]
inactive: all other assays above

CCc1cc(Cc2cc(CC)c(N)c(CC)c2)cc(CC)c1N
inactive: [17] | [11] | [8] | [9] | [12] | [13] | [14] | [10]
active: [1] 33.4 µM | [2] 53.4 µM | [3] 11.6 µM | [4] 38.3 µM

c1ccc(C[P+](c2ccccc2)(c2ccccc2)c2ccccc2)cc1
active: [4] 53.4 µM
not listed: [9] | [11] | [12] | [15] | [17] | [18]
inactive: all other assays above

FC(F)(F)C(F)(F)C(F)(F)CC1CO1 (stereo unspecified)
not listed: [5] | [9] | [12] | [17]
inactive: all other assays above

CCCCCCCCCCCCC[N+](C)(C)Cc1ccccc1
not listed: [5] | [6] | [9] | [14] | [17] | [18]
inactive: all other assays above
